Structures are written as SMILES. Values without a mark were called inactive. Results filed as inconclusive are left out. Activity calls are given as the source filed them. Unless noted, the call rests on the fitted dose curve; in most records, active means well fitted curve in the direction sought with a large enough effect; inconclusive means small, poorly fitted or top-dose-only effect, or another doubt; inactive means no such curve, though single readings can be large; an effect the other way counts as inactive or inconclusive.

Test [1] can be described thus: Confirmation and Secondary Assay for Modulators of Hemoglobin Beta Chain Splicing at IVS2 654 locus (AID 910).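 Further: HeLa cells stably carrying EGFP split by mutant beta-globin IVS2-654 intron.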 The method, boiled down:
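HeLa cells stably expressing EGFP interrupted by β-globin IVS2-654 intron, seeded overnight in Opti-MEM/2% FCS, then treated 2 days at 37 °C. Restored splicing read as total peak GFP intensity per well by laser scanning cytometry (488 nm excitation, 500–520 nm emission); 500 nM antisense PNA as control.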

Test [2] can be described thus: Cell Viability - LYMP2-001 (AID 921). Further: nearly all actives have a fitted effect of over 70% in size. Further: potency means the concentration at half of the fitted maximal effect. In a few lines: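 Human lymphoblastoid LYMP2-001 cells, 2500 per well, in complete medium, treated 24 h at 37 C. Viability from cellular ATP by CellTiter-Glo luminescence; AC50 from Hill-equation fits of qHTS concentration-response.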
A short description of test [3]: MultiTox-Fluor Cytotoxicity Assay - LYMP1-001 - Dead Cells (AID 946). Further: potency means the concentration at half of the fitted maximal effect. The method, boiled down: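 LYMP1-001 lymphoblastoid cells (2500/well) treated 16 h at 37 C. Dead-cell protease cleavage of bis-AAF-R110 read at Ex/Em 485/520. Normalized to DMSO and 15 uM tetraoctylammonium bromide; AC50 from Hill fits.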
Test [4] is described as follows: MultiTox-Fluor Cytotoxicity Assay - LYMP1-001 - Live Cells (AID 947). Further: potency means the concentration at half of the fitted maximal effect.
Test [5] is described as follows: Cell Viability - LYMP1-002 - Assay at 16 hr (AID 948). Further: potency means the concentration at half of the fitted maximal effect. The method, boiled down:
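LYMP1-002 human lymphoblastoid cells, 2500/well, were treated with compounds for 16 hr at 37 C in complete medium. Viability was read as intracellular ATP by CellTiter-Glo luminescence, and AC50 was derived from a Hill fit to concentration-response data.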

Test [6] is described as follows: MultiTox-Fluor Cytotoxicity Assay - LYMP1-003 - Dead Cells (AID 961). Further: nearly all actives have a fitted effect of over 70% in size. Further: potency means the concentration at half of the fitted maximal effect. In a few lines: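 LYMP1-003 human lymphoblastoid cells (2500/well) exposed to compound 16 h at 37 C in complete medium; dead-cell protease read with bis-AAF-R110 fluorescence (Ex/Em 485/520) after 60 min at room temperature. Normalized to DMSO and 15 uM tetraoctylammonium bromide; AC50 from Hill fit.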

A short description of test [7]: MultiTox-Fluor Cytotoxicity Assay - LYMP1-003 - Live Cells (AID 962). Further: potency means the concentration at half of the fitted maximal effect. The method, boiled down: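 Live-cell protease activity (GF-AFC substrate, 405/510 nm, 60 min at room temperature) after 16 h, 37 C compound exposure of human lymphoblastoid LYMP1-003 cells; concentration-response fitted to the Hill equation for AC50.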
The nature of test [8]: Cell Viability - LYMP1-003 - Assay at 24 hr (AID 963). Further: potency means the concentration at half of the fitted maximal effect. The method, boiled down:
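Concentration-response qHTS: ATP loss measured by CellTiter-Glo luminescence after 24 h compound exposure at 37 C. Cells were LYMP1-003 human lymphoblastoid, 2500 per well. AC50 derived via standard Hill equation modeling.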

The nature of test [9]: Cell Viability - LYMP1-003 - Assay at 40 hr (AID 964). Further: nearly all actives have a fitted effect of over 60% in size. Further: potency means the concentration at half of the fitted maximal effect. In a few lines:
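Viability is taken as cellular ATP, read by CellTiter-Glo luminescence after 40 h of compound exposure at 37 C. Cells: human lymphoblastoid line LYMP1-003 at 2500/well; AC50 values derived by Hill-equation fitting of concentration-response data.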

A short description of test [10]: Confirmation and Secondary Assay for Modulators of Hemoglobin Beta Chain Splicing at IVS2 705 locus (AID 930).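 Further: HeLa cells stably expressing the EGFP-705 splicing reporter; series mostly up to about 46 µM.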 The method, boiled down: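 Assay measures total GFP intensity per well in HeLa EGFP-705 cells after 2 days with compound; mis-splicing normally truncates EGFP, so fluorescence indicates corrected splicing.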
Test [11] is described as follows: MultiTox-Fluor Cytotoxicity Assay - LYMP1-002 - Dead Cells (AID 960). Further: nearly all actives have a fitted effect of over 60% in size. Further: potency means the concentration at half of the fitted maximal effect. The method, boiled down:
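Dead-cell fluorescence (Ex/Em 485/520) after 16 h compound exposure at 37 C of LYMP1-002 lymphoblastoid cells in complete medium; AC50 by Hill equation, with data scaled between DMSO and 15 uM tetraoctylammonium bromide.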

The nature of test [12]: qHTS Assay for Identification of Small Molecule Agonists for Thrombopoietin (TPO) Signaling Pathway (AID 917). In a few lines: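 Stimulation at the TPO EC50 (26 pM final) was used to detect activators. Ba/F3 mouse cells bearing human TPO receptor and a luciferase reporter under the Glycoprotein IIb promoter were exposed to compounds for 24 hrs at 37 C.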
In general terms: Quantitative high-throughput screening tests each substance at several concentrations.

The target in test [13] is Muscarinic acetylcholine receptor M1 (Rattus norvegicus) (UniProt P08482). Put plainly: qHTS Assay for Antagonists of Acetylcholine Muscarinic M1 Receptor: Kinetic Measurement of Intracellular Calcium Response (AID 943).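 Further: Fluo-4 calcium signal as peak divided by basal fluorescence over 4 min; series mostly up to about 35 µM; nearly all actives have a fitted effect of over 75% in size.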 In a few lines:
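Antagonism measured as reduction of carbachol-evoked (EC80, 100 nM final) calcium flux in rat M1-CHO cells after 10 min compound exposure. Fluo-4 signal read kinetically; ratio of maximal to basal fluorescence.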

Test [14] shares this target. Put plainly: qHTS Assay for Antagonists of Acetylcholine Muscarinic M1 Receptor: Measurement of IP-One Response (AID 944). Further: nearly all actives have a fitted effect of over 75% in size. The method, boiled down:
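IP1 accumulation measured via TR-FRET between d2-IP1 and Eu-cryptate anti-IP1 antibody after carbachol (200 nM, EC80) stimulation for 30 min; rat M1-transfected CHO cells received compound 10 min before agonist.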

For test [15], the target named is Pyruvate kinase (Leishmania mexicana) (UniProt Q27686). Put plainly: qHTS Validation Assay for Inhibitors of Leishmania Mexicana Pyruvate Kinase (AID 945). The method, boiled down: (§1)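 Pyruvate kinase activity of E451W LmPYK (0.2 nM) was followed as ATP output after 1 h at room temperature with 0.5 mM PEP and 0.1 mM ADP, detected by PKLight luminescence.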
Test [16] concerns the target Pyruvate kinase PKM (Homo sapiens) (UniProt P14618). As to the kind of experiment: qHTS Assay for Activators of Human Muscle Pyruvate Kinase (AID 954; active means well fitted curve in the direction sought with a large enough effect, not every such curve was filed as active). The method, boiled down:
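Compound pinned into substrate mix (0.5 mM PEP, 0.1 mM ADP), then 0.1 nM PKM2 added; 1 h, RT. Stop/detection luciferase reagent added, luminescence read. Normalized to no-inhibition and no-enzyme or reference-inhibitor controls.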

Test [17] deals with Pyruvate kinase (Leishmania mexicana) (UniProt Q27686). Put plainly: qHTS Validation Assay for Activators of Leishmania Mexicana Pyruvate Kinase (AID 959). In a few lines: as §1

Sequence of Muscarinic acetylcholine receptor M1 (Rattus norvegicus) (P08482 whole entry, looked up): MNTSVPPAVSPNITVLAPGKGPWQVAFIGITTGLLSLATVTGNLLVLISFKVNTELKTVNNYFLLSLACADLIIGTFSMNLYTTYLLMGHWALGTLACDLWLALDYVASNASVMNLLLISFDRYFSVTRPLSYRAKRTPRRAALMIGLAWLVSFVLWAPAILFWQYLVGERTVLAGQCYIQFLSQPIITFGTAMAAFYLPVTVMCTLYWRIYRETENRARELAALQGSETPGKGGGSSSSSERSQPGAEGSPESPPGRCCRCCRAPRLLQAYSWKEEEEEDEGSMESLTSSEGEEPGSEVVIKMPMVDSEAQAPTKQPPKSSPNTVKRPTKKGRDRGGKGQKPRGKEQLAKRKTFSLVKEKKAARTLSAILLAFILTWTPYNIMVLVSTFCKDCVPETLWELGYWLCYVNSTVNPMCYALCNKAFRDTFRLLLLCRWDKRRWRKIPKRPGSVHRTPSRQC
Sequence of Pyruvate kinase PKM (Homo sapiens) (P14618 whole entry, looked up): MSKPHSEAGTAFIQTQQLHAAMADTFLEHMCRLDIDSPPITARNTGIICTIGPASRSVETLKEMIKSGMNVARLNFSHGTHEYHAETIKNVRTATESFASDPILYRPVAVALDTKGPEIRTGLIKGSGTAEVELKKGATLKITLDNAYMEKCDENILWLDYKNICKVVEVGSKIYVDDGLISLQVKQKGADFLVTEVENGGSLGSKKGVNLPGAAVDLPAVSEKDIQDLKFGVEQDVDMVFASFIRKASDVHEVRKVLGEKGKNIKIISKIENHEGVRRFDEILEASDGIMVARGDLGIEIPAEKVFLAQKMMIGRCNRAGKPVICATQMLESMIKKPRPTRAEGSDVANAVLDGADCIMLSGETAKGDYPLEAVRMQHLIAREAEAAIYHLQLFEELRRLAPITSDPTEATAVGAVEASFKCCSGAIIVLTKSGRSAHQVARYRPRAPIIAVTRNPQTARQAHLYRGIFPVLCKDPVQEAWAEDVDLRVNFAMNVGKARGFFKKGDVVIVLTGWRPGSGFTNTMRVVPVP
Sequence of Pyruvate kinase (Leishmania mexicana) (Q27686 2-499 E452W): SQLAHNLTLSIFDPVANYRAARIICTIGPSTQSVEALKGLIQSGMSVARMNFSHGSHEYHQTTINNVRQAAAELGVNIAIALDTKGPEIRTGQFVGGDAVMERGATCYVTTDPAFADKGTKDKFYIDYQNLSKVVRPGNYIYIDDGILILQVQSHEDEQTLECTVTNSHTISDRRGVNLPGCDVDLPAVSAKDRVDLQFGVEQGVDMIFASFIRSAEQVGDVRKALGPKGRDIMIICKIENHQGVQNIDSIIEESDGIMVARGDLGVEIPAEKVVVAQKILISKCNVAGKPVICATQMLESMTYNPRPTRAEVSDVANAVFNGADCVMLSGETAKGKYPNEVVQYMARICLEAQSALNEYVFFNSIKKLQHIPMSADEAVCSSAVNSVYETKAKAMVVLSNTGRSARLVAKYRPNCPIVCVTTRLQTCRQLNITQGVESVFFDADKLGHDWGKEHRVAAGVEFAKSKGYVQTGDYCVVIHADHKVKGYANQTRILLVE

Consider `NC(=NCCCCCCN=C(N)/N=C(\N)Nc1ccc(Cl)cc1)/N=C(\N)Nc1ccc(Cl)cc1`, for which, in test [1], the outcome was inactive. Moreover, the Potency in [2] was 39.8 µM (active); in test [3], 50.1 µM (active); in test [4] it was 39.8 µM (active); in test [5], 50.1 µM (active); in test [6] it was 31.6 µM (active); in test [7], 50.1 µM (active). Further, the Potency is 50.1 µM (active) in test [8] and 31.6 µM (active) in [9].
In the case of `Oc1c(I)cc(I)c2cccnc12`, the outcome in test [1] and in test [10] was inactive.
Consider `O=c1ccc2ccccc2o1`, for which the compound was classed as inactive in test [1]. Moreover, the Potency entry in test [2], in [3], in test [4], in test [5], in test [11] and in test [6] was “inactive” throughout. The Potency result in [7], in test [8] and in test [9] was “inactive” throughout.
Take `C[N+]1(CCCCC[N+]2(C)CCCC2)CCCC1`: the compound was classed as inactive in test [1], in [12], in [13], in [15] and in [16]. In addition, the Potency entry in [14] is “inactive”.
With `O=C(O)c1cc2cc(Cc3cccnc3)ccc2o1`, the outcome in test [1], in test [12], in test [10], in [16] and in test [17] was inactive. Besides, the Potency result in test [14] was “inactive”.
For the compound `Oc1c(I)cc(Cl)c2cccnc12`, the result in [1] and in test [10] was inactive. Moreover, the figures for the Potency in test [2], in [11] and in test [9] were 39.8 µM (active), 31.6 µM (active) and 39.8 µM (active), respectively. For the same compound, the Potency entry in test [3] is “inactive”.
Consider `CC(=O)Oc1ccc(C(c2ccc(OC(C)=O)cc2)c2ccccn2)cc1`, for which the outcome in test [1] was inactive. The Potency entry in [2], in test [3], in test [4], in test [5], in test [11] and in [6] was “inactive” in each case. The Potency entry in [7], in test [8] and in test [9] was “inactive” in each case.
Consider `C=CCc1ccc(O)c(OC)c1`, for which the call in test [1] and in test [10] was inactive. Besides, the Potency entry in test [2], in [3], in test [4], in test [5], in test [11] and in test [6] was “inactive” in each case. For the same compound, the Potency entry in [7], in test [8] and in test [9] was “inactive” in each case.
Take `CN(C)/N=N/c1nc[nH]c1C(N)=O`: the call in test [1] and in test [10] was inactive. The Potency entry in test [2], in test [3], in [4], in test [5], in test [11] and in test [6] was “inactive” throughout. For the same compound, the Potency entry in [7], in test [8] and in [9] was “inactive” throughout.

For the origin of these results see PubChem BioAssay (NCATS).
